VACV mCherry inh – inhibitors of vaccinia virus infection (mCherry reporter signal); Vaccinia virus mCherry reporter infection, fluorescence; 310,000 compounds, 0.63% hits; Potency, µM (series often up to 36.5 µM), for inactives: top-dose activity change, negative = inhibition, hits mostly inhibitors; calls by dose curve; tested in A549 cells; also: potency is read from the fitted curve at half-maximal effect; nearly all actives have a fitted effect of over 35% in size
FMDV antiviral – foot and mouth disease virus antiviral activity; FMDV antiviral cell-based qHTS; Potency, µM (titrated, usually from 57.9 µM), for inactives: at the top dose activity change, negative = inhibition, actives largely listed as inhibitors; 410,000 compounds, 1.2% hits; calls by dose curve; tested in HEK293T cells; also: read-out not given here; potency is read from the fitted curve at half-maximal effect; nearly all actives have a fitted effect of over 45% in size
HCMV antiviral – inhibitors of human cytomegalovirus | HFF cells, HCMV-luciferase reporter, 72 h; active compounds read low | activity change, negative = inhibition, % at 57.5 µM | 410,000 compounds, 4.5% hits; in the data active = activity change below about -60%; inconclusive = no clear call, values can overlap the other calls; inactive = above about -39%
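After 16 h attachment at 37C, HFF cells received test compound and HCMV-luciferase (1 PFU/cell); reporter luminescence read 72 h later, data normalized against buffer-only and known inhibitor Salinomycin.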
HCV inh – inhibitors of hepatitis C virus infection; Huh7.5.1 HCVcc-Cre infection, luciferase reporter, 44 h; Potency, µM (titrated, usually from 41.8 µM), inactives show top-dose activity change, negative = inhibition, most hits filed as inhibitors; 340,000 compounds, 3.4% hits; AID 651820; active = well fitted inhibition curve with a large enough effect; inconclusive = small, poorly fitted or top-dose-only effect, or another doubt; inactive = no such curve, though single readings can be large or run the other way; also: potency is read from the fitted curve at half-maximal effect
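Reporter virus HCVcc-Cre (~0.5 moi) infects cells exposed to compound; seeding density 1,000 cells/well with 4 h settling beforehand. Luminescence, 15 sec read, taken 44 h post-infection following a 15 min RT substrate incubation.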
Vaccinia Venus – inhibitors of vaccinia virus (Venus reporter). Potency, µM (series often up to 36.5 µM), without a hit: top-dose activity change, negative = inhibition, hits mostly inhibitors. 330,000 compounds, 0.46% hits. Vaccinia virus Venus reporter expression, fluorescence; calls by dose curve; tested in A549 cells; also: potency is read from the fitted curve at half-maximal effect; nearly all actives have a fitted effect of over 30% in size
* = called active by the depositor; i = inactive; ? = inconclusive; . = not tested or not shown; ! = a repeat was not active; [ ] = another dose, or the depositor's remark. An excerpt weighted towards active compounds, which were near 7.3% of everything screened. % is scaled to controls: 0 for no effect and ±100 for the full control effect.

SMILES	VACV mCherry inh	FMDV antiviral	HCMV antiviral	HCV inh	Vaccinia Venus
Cc1ccc2nc(N(CCCN(C)C)C(=O)c3cc(-c4cccs4)nc4ccccc34)sc2c1	.	-17.9%	22.6	11.2µM*	.
COc1ccc(NC(=O)CSc2ccc3ccccc3c2)cc1S(=O)(=O)N1CCCCC1	-23.2%	?	-81.6*	5.01µM*	?
CCOc1cccc(C2C(C#N)=C(N)Oc3cc(C)[nH]c(=O)c32)c1OCC (configuration not stated)	.	-23.2%	-11.9	-1.1%	.
Oc1cccc2c(NC(=S)Nc3ccc(SC(F)F)cc3)cccc12	.	12.6µM*	40.2	6.5%	.
CCC(CC)C(=O)Nc1cccc(-c2nc3ncccn3c2C)c1	-13.1%[7.34 µM]	-13.8%	-3.2	.	-3.7%[7.34 µM]
Cc1cccc(-n2nnnc2S(C)(=O)=O)c1	-23.9%	25.1µM*	-108.3*	.	-29.2%
CCOc1ccc(CCNC(=O)C2CCCN(S(=O)(=O)N(C)c3ccc(F)cc3)C2)cc1 (configuration not stated)	-12.5%	?	-35.5	.	-25.3%
COc1ccccc1CNC(=O)CCCNC(=O)Cn1cnc2sc(C)c(C)c2c1=O	i	-8.7%	-31.0	0.6%	-10.7%
COc1cc(C)c(NC(=O)Cc2ccsc2)cc1OC	-9.0%	-5.3%	-12.4	3.7%	-12.9%
CCOC(=O)c1cnc2c(OC)cccc2c1N1CCN(c2ccccc2OC)CC1	?	?	46.1	?	-21.8%
COc1ccc(/C=N/Nc2nc(NCc3ccco3)nc(Nc3ccc(OC)cc3)n2)cc1	-13.8%	-2.9%	?	?	-17.8%
CCc1ccc(OCC(=O)NC(NC(=S)Nc2ccc(C)cc2C)C(Cl)(Cl)Cl)cc1 (configuration not stated)	.	?	-63.7*	?	?
CCN(CC)S(=O)(=O)c1ccc2c(c1)N(CC(=O)NCCCN1CCN(c3cc(Cl)ccc3C)CC1)C(=O)CO2	-21.1%	?	-74.0*	.	-17.5%
O=C(NNc1c2ccccc2nc2ccccc12)c1ccccc1Cl	.	-17.4%	-25.3	4.47µM*	.
CSc1ccc(OC2(C)CCN(Cc3ccc(C(C)C)cc3)C2)cc1 (configuration not stated)	i	-14.5%	9.0	.	-8.8%
COc1ccc(NC(=O)Nc2cccc3c2O[C@H](CN(C)C(=O)Nc2ccc4c(c2)OCO4)[C@@H](C)CN([C@H](C)CO)C3=O)cc1	15.1%	18.0%	22.4	?	-5.6%
O=C(C1=C[C@H](c2ccccc2)C[C@H](OCc2ccc(CO)cc2)O1)N1CCN(Cc2ccccc2)CC1	-5.9%	-27.2%	?	-9.8%	-29.5%
O=C(c1ccc(Cl)nc1)c1cccs1	-13.8%	-14.3%	.	24.4%	-1.4%
Cc1c(NC(=O)c2ccc(Br)o2)cccc1-c1nc2ccccc2o1	-6.3%	-9.5%	-21.7	.	13.4%
Clc1ccc2[nH]c3c(NCCN4CCOCC4)ncnc3c2c1	i	-13.3%	-10.0	?	-19.9%
Cc1c(C(=O)N2CCN(c3ccccc3)CC2)sc2ncnc(N3CCN(c4ccccn4)CC3)c12	i	?	9.0	?	-5.7%
COc1ccc(Cl)cc1Nc1nc(-c2sc(NC(=O)C(C)(C)C)nc2C)cs1	-28.9%	-34.7%	-90.3*	?	-24.9%
CCOC(=O)c1ccc(N2C(=O)c3[nH]nc(-c4ccc(OC)cc4)c3C2c2cccc(O)c2)cc1 (configuration not stated)	?	31.6µM*	-106.8*	.	-24.9%
CCN1C[C@@H]2[C@@H]3C(=O)N(Cc4ccccc4)C(=O)[C@@H]3[C@](Cc3ccccc3)(C1=O)N2C(=O)c1ccccc1	i	0.0%	-7.5	20.0%	-10.7%
Cc1cc(C)c(NC(=O)c2cc(S(=O)(=O)N3CCC4(CC3)OCCO4)ccc2F)c(C)c1	-3.3%	-10.6%	-20.5	.	-1.6%
SMILES	VACV mCherry inh	FMDV antiviral	HCMV antiviral	HCV inh	Vaccinia Venus
c1ccc(-c2nc(SCc3nc4ccccc4[nH]3)c3oc4ccccc4c3n2)cc1	.	?	5.4	.	.
O=C(NCc1cccc(Cl)c1)C1CCN(c2nn3cc(-c4ccc(F)cc4)nc3s2)CC1	-26.4%	31.2%	16.5	.	?
COc1cccc(/C=N/NC(=O)CSc2cccc3cccnc23)c1	.	?	-91.6*	?	.
CN(CC1CCCO1)S(=O)(=O)c1ccc(C(=O)Nc2ccccc2F)cc1 (configuration not stated)	-12.2%	11.9%	-12.1	17.3%	-16.5%
COc1ccc(OC(F)(F)F)cc1CC1(C)C(=O)Nc2c(Cl)ccc(Cl)c21 (configuration not stated)	-4.4%	?	.	.	-2.6%
O=C(Nc1cccc(NC(=O)c2ccco2)c1)c1ccccc1	7.1%	-7.0%	-21.3	?	8.1%
Clc1ccc(CNc2nc(CN3CCOCC3)nc3scc(-c4ccccc4)c23)cc1	?	14.1µM*	-20.5	?	?
O=S(=O)(NC(=S)c1ccccc1)c1ccccc1	i	6.3%	-35.7	?	-3.7%
Cc1ccc2c(CN(Cc3ccccc3)Cc3ccccc3)cc(=O)oc2c1	i	-24.0%	-0.2	.	-6.0%
CCN(CC)S(=O)(=O)c1cc([N+](=O)[O-])ccc1NNC(=O)Nc1ccc(Cl)c(Cl)c1	?	?	-92.8*	?	15.8µM*
CCOC(=O)C1=C(c2ccccc2)N=c2s/c(=C\c3ccc(O)cc3)c(=O)n2C1c1cccs1 (configuration not stated)	54.2%	25.1µM*	44.7	10µM*	i
O=C(Nc1nc(-c2ccccn2)cs1)c1ccc(F)c(S(=O)(=O)N2CCOCC2)c1	.	?	-97.4*	3.55µM*	.
CCOC(=O)C1(CCOc2ccccc2)CCN(Cc2ccc(OCC)c(CO)c2)CC1	.	?	-19.7	14.1µM*	.
CCc1ccccc1N(C)C(=O)C1CCCN(c2ncnc3c2nc2n3CCCCC2)C1 (configuration not stated)	?	?	-2.7	.	-17.1%
CCN(c1ccccc1)S(=O)(=O)c1cccc(C(=O)NCC(c2ccco2)N2CCCCC2)c1 (configuration not stated)	?	-9.7%	-71.4*	10µM*	-24.2%
CCOC(=O)C1=C(Nc2ccc(OC)cc2)C(N)=NC1=N	?	45.7%	?	.	-27.2%
COC(=O)C1=C(N)Oc2cc(C)n(Cc3ccco3)c(=O)c2C1c1cccc(Cl)c1 (configuration not stated)	.	0.0%	-22.5	8.91µM*	?
COc1ccccc1CN1C[C@@H]2C[C@@H](C3=Cc4cc(Cl)ccc4OC3)N3CCC[C@@]23C1=O	.	-22.3%	-18.3	11.2µM*	.
Cc1ccc(NC2=C(NCCO)C(=O)c3ccccc3C2=O)cc1	?	0.0%	14.4	5.0%	-26.0%
COc1ccc(OC)c(CCNC(=O)CCc2nnc3ccc(N4CCOCC4)nn23)c1	14.5%[7.34 µM]	-5.7%	-27.6	2.0%	18.6%[7.34 µM]
c1ccc2c(c1)oc1c(N3CCOCC3)ncnc12	.	17.8%	10.6	-14.3%	2.2%
C=CCc1ccc(O)c(-c2ccc(O)c(CC=C)c2)c1	?	?	-5.6	?	?
COc1cccc(C(=O)NCC(=O)N/N=C(C)\C=C\c2ccccc2)c1	-14.7%	-17.7%	-8.6	1.8%	-15.0%
Cc1ccc(Sc2nnc(Cc3ccccc3)c3ccccc23)cc1	.	?	-88.1*	-3.6%	.
O=C(CSCc1ccc([N+](=O)[O-])cc1)N/N=C/c1cccnc1	-7.6%	-8.3%	?	-10.0%	-0.6%
Cc1cc(NC(=O)c2ccc3c(c2)OCO3)ccc1NC(=O)c1ccco1	i	31.5%	?	?	-14.9%
CCc1c(C)sc2c1CCN(C(=O)Nc1ccccc1C(=O)OC)C2c1ccc(F)cc1 (configuration not stated)	-5.2%	-29.5%	-1.0	.	-1.4%

Compound activity deposited in PubChem by National Center for Advancing Translational Sciences (NCATS).
